Test results published in PubChem BioAssay (NCATS).
Records with an inconclusive call do not appear. Unmarked numbers belong to inactive results. Active and inactive are the calls of the source. Calls follow the shape of the dose curve; as a rule, active = well fitted inhibition curve with a large enough effect; inconclusive = small, poorly fitted or top-dose-only effect; inactive = flat fitted curve, though single readings scatter.

What follows are compounds tested on W2 (assay: qHTS profiling for inhibitors of Plasmodium falciparum proliferation (AID 504749; also: nearly all actives have a fitted effect of over 60% in size;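 as to activity, negative = inhibition: 0% = DMSO vehicle and full inhibition = artemisinin control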)). Settings: P. falciparum in erythrocytes, SYBR Green DNA, 72 h; series mostly up to 28.7 µM; activity, negative = inhibition: at the top concentration.
Outline: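 Three-day growth assay of blood-stage parasites in erythrocytes (0.3% parasitemia, 2.5% hematocrit) at 37 C, 5% CO2, quantified by SYBR Green DNA staining after overnight detergent lysis.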
Potency is read from the fitted curve at half-maximal effect.

Compound	activity, negative = inhibition	Potency
CCCN[C@H]1CCc2nc(N)sc2C1	-5.02%	–
CCOCC(O)COc1ccc(NC(=O)CC[S+](C)C)cc1 (stereo unspecified)	-9.33%	–
COc1cc(NS(=O)(=O)c2ccc(N)cc2)nc(OC)n1	16.3% [at 12.8 µM]	–
CCCc1cc(C(N)=S)ccn1	11.3%	–
O=C(O)c1cn(C2CC2)c2cc(N3CCNCC3)c(F)cc2c1=O	–	4.55 µM (active)
CN(C)CCc1c[nH]c2ccc(CS(=O)(=O)N3CCCC3)cc12	9.95%	–
CCOc1cc(N)c(Cl)cc1C(=O)NCC1CN(Cc2ccc(F)cc2)CCO1 (stereo unspecified)	–	7.57 µM (active)
Cc1oc(=O)oc1CN1CCN(c2cc3c(cc2F)c(=O)c(C(=O)O)c2n3C(C)S2)CC1 (stereo unspecified)	–	4.78 µM (active)
OC(Cn1cncn1)(Cn1cncn1)c1ccc(F)cc1F	2.35%	–
O=NN(CCCl)C(=O)NC1CCCCC1	-2.09%	–
Cc1cccc(N(C)C(=S)Oc2ccc3ccccc3c2)c1	-3.77% [at 12.8 µM]	–
CN(CCOc1ccc(CC2SC(=O)NC2=O)cc1)c1ccccn1 (stereo unspecified)	8.55%	–
CCc1cc(C(N)=S)ccn1	-3.46%	–
CCN(C)C(=O)Oc1cccc([C@H](C)N(C)C)c1	-20.4%	–
CC[C@H](NC(C)C)[C@H](O)c1ccc(O)c2[nH]c(=O)ccc12	1.82%	–
CC(C)OC(=O)C(C(=O)OC(C)C)=C1SC=CS1	-2.48%	–
